# From PubChem BioAssay (NCI)
# The panel holds about 83,000 compounds, 20% with a hit somewhere; the sample as a whole holds those more often.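 Testing used 96-well plates and a 48-hour single-concentration exposure. Example: -40 means 40% of the starting cells died.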 Values without a mark were called inactive. Calls of active or inactive are those of the source. How the source made its calls: active means growth percent below 10; inactive means the rest.
# Assays:
# Experiment in all cases: NCI-60 one-dose screen, 48 h (100 = growth as untreated, 0 = no growth, -100 = all killed)
# Conditions in all cases: 10 µM
# NCI-H23 lung = tested on: NCI-H23 lung
# NCI-H226 lung = tested on: NCI-H226 lung
# NCI-H322M lung = tested on: NCI-H322M lung
# HOP-62 NSCLC = tested on: HOP-62 NSCLC
# NCI-H460 lung = tested on: NCI-H460 lung
# HOP-92 NSCLC = tested on: HOP-92 NSCLC
# NCI-H522 lung = tested on: NCI-H522 lung
# A549/ATCC NSCLC = tested on: A549/ATCC NSCLC
# 786-0 renal = tested on: 786-0 renal
# COLO 205 colon = tested on: COLO 205 colon
SMILES,growth (NCI-H23 lung),growth (NCI-H226 lung),growth (NCI-H322M lung),growth (HOP-62 NSCLC),growth (NCI-H460 lung),growth (HOP-92 NSCLC),growth (NCI-H522 lung),growth (A549/ATCC NSCLC),growth (786-0 renal),growth (COLO 205 colon)
CCCSc1nc(NC2CC2)c(C#N)c(-c2ccc(OC)cc2)n1,96.4%,99.4%,89.3%,84.6%,85.6%,77.7%,93.3%,71.8%,77.1%,134%
COc1cccc2nc(Nc3ccc(F)c(NC(=O)c4ccc(CN5CCN(C)CC5)c(C(F)(F)F)c4)c3)ccc12,-17.8% (active),17%,32.7%,-36.4% (active),-68.8% (active),-22.8% (active),-60.9% (active),18.5%,-66.3% (active),-78.7% (active)
COc1ccc2[nH]c(=O)c(CSc3nccc(-c4ccc(Cl)cc4)n3)cc2c1,33.9%,-26.1% (active),44.9%,32.9%,9.38% (active),4.58% (active),-32.2% (active),2.57% (active),-28.6% (active),20.5%
N#Cc1c(-c2ccc(F)cc2)nc(SCc2ccc([N+](=O)[O-])cc2)nc1N1CCOCC1,74.8%,23.8%,82.7%,34.7%,77.4%,36.7%,41.3%,63.4%,30.2%,90.9%
CN1CCN(c2ccc(C(=O)/C=C/c3cc(Br)ccc3F)cc2)CC1,49.4%,61.6%,93.3%,77.1%,67.2%,31.6%,66.4%,28.5%,27.1%,34.8%
CC(C)Sc1nc(NC2CC2)c(C#N)c(-c2ccccc2)n1,75.5%,22.4%,77.4%,33.9%,75.1%,58.4%,60.9%,48.6%,28.5%,90.5%
Cc1ccc(-c2cc(-c3cc4ccccc4nc3Cl)[nH]c(=O)n2)cc1,10.1%,-8.6% (active),32.1%,-9.15% (active),0.523% (active),5.62% (active),-11.7% (active),35.5%,-22.6% (active),24.7%
CN1C(=O)N(C)C2SC(N/N=C/c3ccccc3F)=NC21 (stereo not given),76.5%,92.4%,97.2%,68.3%,58.2%,124%,46.1%,63.1%,68.7%,100%
Cc1ccc(-c2nc3ccc(C(=O)N=Nc4c(O)[nH]c5ccc([N+](=O)[O-])cc45)cc3[nH]2)cc1,64.6%,45.4%,105%,88.5%,103%,44.3%,78.3%,98%,85.2%,70.9%
S=c1nc(-c2ccccc2)cc(-c2cc3ccccc3nc2Cl)[nH]1,78.5%,76.8%,98.5%,72.7%,90.4%,75.9%,57.8%,86.1%,90.5%,96.3%
O=C1Nc2cc(Cl)ccc2/C1=C/c1cccc(OCc2ccccc2)c1,11.9%,21.9%,29.5%,0.755% (active),3.73% (active),-6.89% (active),-63% (active),5.95% (active),-12% (active),-22.8% (active)
CC(=O)Nc1nc(-c2ccc(N3CCN(C)CC3)c(NS(=O)(=O)c3cccc4c(N(C)C)cccc34)c2)cs1,58.1%,75.5%,64.7%,69.7%,58.9%,50.6%,59.6%,71.3%,34.4%,47.4%
Brc1ccc(/C=N/Nc2ncnc3sc4c(c23)CCN(Cc2ccccc2)C4)cc1,91.8%,3.93% (active),94.1%,103%,14%,67%,90.4%,74.2%,48.5%,34.8%
COc1ccc(/C(CSc2nnc(-c3c[nH]c4ccccc34)n2-c2ccccc2)=N/O)cc1,41.6%,18.2%,36.4%,45%,17.3%,28.2%,36.5%,34.2%,59.7%,36.3%
Cc1ccc(-c2cc(-c3cc4ccccc4nc3Cl)[nH]c(=S)n2)cc1,71.5%,74.2%,81.7%,90.1%,83.3%,44.7%,37.8%,85.5%,74.3%,89.5%
COc1ccccc1[C@H]1C(C(=O)c2ccc(Cl)cc2)C2(N[C@@H]1c1ccccc1)C(=O)Nc1ccccc12 (stereo not given in full),-55.3% (active),-53.2% (active),10.3%,-21.9% (active),-27.2% (active),-21.8% (active),-27.5% (active),9.22% (active),-15% (active),-88.2% (active)
Cc1noc2c(Cc3ccccc3)nn(CC(=O)N/N=C/c3ccc(Br)cc3)c(=O)c12,69.9%,32.5%,102%,43.3%,13.1%,35.1%,74.4%,18.1%,-24.9% (active),39.7%
O=C(Cn1nc(-c2ccccc2)ccc1=O)NN1C(=O)c2ccccc2C1=O,105%,101%,117%,102%,99.7%,125%,77.5%,108%,103%,131%
O=C(Nc1cccc(-c2cn(-c3ccc4oc(=O)ccc4c3)nn2)c1)Nc1cc(C(F)(F)F)cc(C(F)(F)F)c1,4.21% (active),33.4%,34.4%,1.89% (active),27.8%,-28.1% (active),21.8%,21.8%,29.3%,44.3%
N[C@@H](CSSC[C@H](N)C(=O)Nc1ccc(OCC2CCCC2)cc1)C(=O)Nc1ccc(OCC2CCCC2)cc1,-92.9% (active),-72.5% (active),-99.5% (active),-90.7% (active),-77.1% (active),-72.8% (active),-93.2% (active),-90.7% (active),-59.9% (active),-92.5% (active)
COc1ccc2nc(Cl)c(-c3cc(-c4ccccc4)nc(=S)[nH]3)cc2c1,72.6%,80.2%,89.4%,75.7%,90.4%,54.1%,37%,93.6%,78%,72.6%
CCOC(=O)C1NN(c2ccc(S(N)(=O)=O)cc2)c2nc3nc(-c4cccs4)cc(-c4cccs4)c3c(=O)n21 (stereo not given),96.6%,5.85% (active),99.7%,109%,77.6%,61.5%,77.2%,90.9%,78.7%,81.1%
